Here are results for 34 compounds from PubChem BioAssay (NCI).

The nature of assay [1]: NCI Yeast Anticancer Drug Screen. Data for the rad50 strain (AID 155).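 Further: 0% = growth of vehicle-only cultures of the same strain.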 The following applies: S. cerevisiae rad50 strain growth inhibition; at 50.0 µM; active compounds read high. The gist of the method: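 Relative growth inhibition (compound vs vehicle) was measured in yeast with a defined repair-gene alteration.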
Assay [2] can be described thus: NCI Yeast Anticancer Drug Screen. Data for the mec2-1 strain (AID 157). Conditions: S. cerevisiae mec2-1 strain, at 50.0 µM, active compounds read high. The essentials:
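Mutant yeast (mec2-1) grown with compound; growth inhibition relative to vehicle control reported.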

Assay [3] in a line: NCI Yeast Anticancer Drug Screen. Data for the cln2 rad14 strain (AID 165).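 Further: 0% = growth equal to vehicle treated cultures.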 Conditions: S. cerevisiae cln2 rad14 strain, at 50.0 µM, active compounds read high. The essentials:
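Readout is yeast growth inhibition versus vehicle-treated controls, using a strain with cln2 and rad14 alterations exposed to compound.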

Assay [4] can be described thus: NCI Yeast Anticancer Drug Screen. Data for the bub3 strain (AID 167). The following applies: S. cerevisiae bub3 mutant strain, at 50.0 µM, active compounds read high. The gist of the method: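 Screening used yeast with an engineered genetic alteration affecting cell cycle control. Compound-exposed cultures were compared with vehicle cultures, and reduced growth was taken as inhibition.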

A short description of assay [5]: NCI Yeast Anticancer Drug Screen. Data for the mlh1 rad18 strain (AID 175). The following applies: S. cerevisiae mlh1 rad18 strain growth inhibition; at 50.0 µM; active compounds read high. The essentials:
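Genetically defined yeast (DNA repair-deficient) exposed to compounds; growth inhibition determined relative to vehicle.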

Compounds without any hit were thinned out: in the full panel of roughly 79,000, 15% have a hit. Unmarked numbers belong to inactive results. Activity calls are given as the source filed them. No stated cut-off is given here; in the data, active means growth inhibition above about 70%; inactive means the rest.

As for `CN(Cc1ccccc1)c1ccc(C(=O)O)cc1`, the growth inhibition is -2.65% in assay [1]; 2.3% in assay [2]; -19% in assay [3]; -23.6% in assay [4]; 7% in assay [5].

On to `CN1CCC(OC(=O)C(O)C2CCCCC2)CC1` (centres undefined), for which the growth inhibition in assay [1] was 23.5%; in assay [2] it was 23%; in assay [3], 31.2%; in assay [4], 19.9%; in assay [5], 41.8%.

Regarding `CC(=O)N1C(=O)NC(=O)C1(C)C`, the growth inhibition in assay [1] was -7%; in assay [2], -29.9%; in assay [3] it was -18.5%; in assay [4], 1.5%; in assay [5], -7.15%.

In the case of `O=C(Nc1cccc(Cl)c1)OC1C=CCC1` (centres undefined), the growth inhibition was 3.4% in assay [1]; 1.75% in assay [2]; -20.1% in assay [3]; -2.15% in assay [4]; -15.5% in assay [5].

Turning to `CCN(CC)C(=O)C1(C)NS(=O)(=O)c2ccccc2C1=O` (centres undefined), the growth inhibition was -7.05% in assay [1]; 10.1% in assay [2]; -31.9% in assay [3]; -10.8% in assay [4]; -9.45% in assay [5].

Consider `COc1ccc(N=C(C)C2C(=O)c3ccccc3C2=O)cc1`, for which the growth inhibition was 44% in assay [1]; -21.9% in assay [2]; 13.7% in assay [3]; 16.6% in assay [4]; -30.7% in assay [5].

As for `S=C(N/N=C\c1ccccc1)Nc1ccccc1`, the growth inhibition was 6.65% in assay [1]; -1.05% in assay [2]; 8.65% in assay [3]; 10.8% in assay [4]; 14.9% in assay [5].

For the compound `CC(=O)Nc1cc2cc(NC=C(C#N)C#N)ccc2oc1=O`, the growth inhibition in assay [1] was -1.8%; in assay [2], -27.3%; in assay [3] it was 15.9%; in assay [4], 18.3%; in assay [5] it was -2.5%.

Regarding `CCOC(=O)c1cn(C)c2c1C(=O)C(C(=O)OCC)CC(=O)N2` (centres undefined), the growth inhibition in assay [1] was -4.55%; in assay [2], -4.15%; in assay [3], -53.6%; in assay [4] it was -6.4%; in assay [5], -8.25%.

For `C=CN1C(=O)c2ccccc2C1=O`, the growth inhibition was -12.8% in assay [1]; -12.4% in assay [2]; 6.3% in assay [3]; -6.5% in assay [4]; -24% in assay [5].

`CCOC(=O)CCCCCSc1n[nH]c(=O)[nH]c1=O`: the growth inhibition was -7.5% in assay [1]; -11% in assay [2]; 5.75% in assay [3]; 6.15% in assay [4]; -4.2% in assay [5].

With `CC(C)CC(F)(C(N)=O)C(N)=O`, the growth inhibition in assay [1] is -4.6%; in assay [2], -4.15%; in assay [3] it was -3.05%; in assay [4] it was -5.65%; in assay [5] it was -4.2%.

`CC(=O)Oc1ccc(C2COc3cc(OC(C)=O)c(OC(C)=O)cc3C2)cc1` (centres undefined): the growth inhibition is 21.2% in assay [1]; 31.6% in assay [2]; 9.4% in assay [3]; 49.6% in assay [4]; 37.5% in assay [5].

For the compound `O=c1c2cc(-c3ccccc3)sc2nc2n1N=C(c1ccccc1)CS2`, the growth inhibition was -1.35% in assay [1]; -2.7% in assay [2]; 21.3% in assay [3]; -2.85% in assay [4]; -18.6% in assay [5].

For `Cn1c(=O)c(Cl)c(N=[N+]=[N-])c2ccccc21`, the growth inhibition in assay [1] is 45.1%; in assay [2], 37.4%; in assay [3], 51%; in assay [4], 22%; in assay [5] it was 30.2%.

Regarding `N#CCCNC1CCCCC1`, the growth inhibition in assay [1] was 2.95%; in assay [2], 4%; in assay [3], -14.3%; in assay [4], 0.85%; in assay [5] it was -0.25%.

Regarding `CC(=O)/C(=C\c1ccccc1F)C(=O)CCN(C)C`, the growth inhibition was 7.95% in assay [1], 6.55% in assay [2], 13.6% in assay [4] and 28.3% in assay [5].

Take `O=CN(CCO)CCO`: the growth inhibition in assay [1] was -1.6%; in assay [2], 1.25%; in assay [3] it was 11.1%; in assay [4], 7.35%; in assay [5], -4.2%.

As for `Cc1cc(C)[n+](C)c2cc3ccccc3cc12`, the growth inhibition in assay [1] was 26.4%; in assay [2], -20.2%; in assay [3], 44.2%; in assay [4], -8.55%; in assay [5], -28.5%.

Turning to `C/C=C(\Cl)C=O`, the growth inhibition in assay [1] was 12.4%; in assay [2], 5%; in assay [3], -9.7%; in assay [4], 3.5%; in assay [5] it was 11.2%.

For the compound `CN(Cc1ccc(Cl)cc1)C(=O)NCCCCCCNC(=O)N(C)Cc1ccc(Cl)cc1`, the growth inhibition in assay [1] is 96.8% (active); in assay [2], 96.6% (active); in assay [3], 96.2% (active); in assay [4], 95.7% (active); in assay [5] it was 96.8% (active).

For `CCCCCCCCN1N=C(C)CCC1=O`, the growth inhibition in assay [1] is -7.55%; in assay [2], -9.2%; in assay [3], -23.7%; in assay [4], -25.7%; in assay [5] it was -8.55%.

As for `Cc1ccc(Cc2ccccc2C(=O)O)cc1`, the growth inhibition in assay [1] was -5.95%; in assay [2], 1.55%; in assay [3], -42.9%; in assay [4], -2.45%; in assay [5] it was -6.05%.

Regarding `O=C(O)C(=O)NCc1cnccn1`, the growth inhibition in assay [1] was 10.9%; in assay [2], -8.25%; in assay [3], -29.6%; in assay [4], 11.9%; in assay [5], -19.1%.

As for `O=C(O)CCC(C(=O)O)N1C(=O)C2C3CCC(C3)C2C1=O` (centres undefined), the growth inhibition in assay [1] is -26%; in assay [2] it was -33.9%; in assay [3], -16%; in assay [4], -24.9%; in assay [5] it was -5.45%.

For `COc1cccc(N=Nc2c(-c3ccccc3)nn(C(=S)S)c2C)c1`, the growth inhibition in assay [1] is -2.6%; in assay [2], 0.6%; in assay [3], -192%; in assay [4], 19.3%; in assay [5] it was 20.6%.

`C[C@@]12CCC[C@H]1[C@@H]1CCC3=CC(=O)CC[C@]3(C)[C@H]1CC2`: the growth inhibition in assay [1] is 4.15%; in assay [2], 1.45%; in assay [3] it was -27.1%; in assay [4], 10.7%; in assay [5], 1.05%.

For `CCC(=O)NC(C(=O)O)C(C)(C)S` (centres undefined), the growth inhibition in assay [1] was -0.4%; in assay [2] it was -3.65%; in assay [3] it was 5.9%; in assay [4], 2.4%; in assay [5] it was -3.95%.

Take `CCc1ccccc1NC(C)=O`: the growth inhibition in assay [1] is -4.75%; in assay [2], -16.4%; in assay [3] it was -5.2%; in assay [4] it was 0.25%; in assay [5], -12.7%.

Take `Cc1ccc(SCc2ccc(Cl)cc2)nn1`: the growth inhibition is 4.05% in assay [1]; 0.3% in assay [2]; -13.8% in assay [3]; 26.8% in assay [4]; -5% in assay [5].

Take `O=c1[nH]c2cc([N+](=O)[O-])ccc2nc1/C=C(\O)c1ccc(Cl)cc1`: the growth inhibition was -23.2% in assay [1]; -22.8% in assay [2]; -9.15% in assay [3]; -12.2% in assay [4]; -36.7% in assay [5].

In the case of `O=C(c1ccccc1)C1(c2ccccc2)C(C(=O)c2ccccc2)(c2ccccc2)S1(=O)=O` (centres undefined), the growth inhibition was -19.8% in assay [1]; -13.5% in assay [2]; -38.8% in assay [3]; -6.6% in assay [4]; -15.3% in assay [5].

Consider `Cc1cc2oc(=O)[nH]c(=S)c2c(C)c1C`, for which the growth inhibition in assay [1] is -47.7%; in assay [2], -19.2%; in assay [3], 2.45%; in assay [4] it was -59.5%; in assay [5], -36.6%.

For `COC(=O)NCP(=O)(CNC(=O)OC)CNC(=O)OC`, the growth inhibition is 13.8% in assay [1]; 1.4% in assay [2]; 8.65% in assay [3]; -4% in assay [4]; 10.7% in assay [5].
